Bioassay records as filed in PubChem BioAssay.
Shown are actives, neighbours in structure and some others; about 3.1% of the full set was active somewhere.
PMP22 txn prim = modulators of PMP22 gene transcription in S16 Schwann cells; S16 Pmp22-F2sN Schwann cells, FLuc/NLuc coincidence luminescence, 24 h; Potency, µM (highest dose often 57.5 µM), inactives show top-dose activity change, negative = inhibition, actives largely listed as inhibitors; actives 2% (n = 43,000); active = clear falling dose curves in both reporters; inconclusive = both reporters move, but less clearly or upward; inactive = either reporter flat; the % is the NLuc reporter signal; note: potency is the fitted concentration of half-maximal effect; % is set by controls: 0 for no effect and ±100 for the full control effect
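Luminescent read-out of sequential FLuc and NLuc signals from a reporter embedded in the Pmp22 3' UTR of S16 Schwann cells, taken after 24 h compound exposure at 37C; compounds reducing both signals score as inhibitors of expression.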
p53null 39C kill = selectivity test: cytotoxicity in p53 null cells, nonpermissive temperature; H1299 p53-null (neo) cells, 39C, ATPlite viability, 24 h; Potency, µM (titrated, usually from 46.1 µM), for inactives: at the top dose activity, negative = cell killing, usual class: cytotoxic; actives 0.97% (n = 55,000); AID 904;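 note: potency is the fitted concentration of half-maximal effect; 0% = DMSO only and -100% = full killing by 100 µM tamoxifen; nearly all actives have a fitted effect of over 50% in size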
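Luminescent ATP signal reported cell survival after H1299 lines (neo, p53 null; or p53 A138V) received up to 46 uM compound and 24 hr incubation at 39C.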
p53null 32C kill = p53 null cell cytotoxicity, permissive temperature; H1299-neo p53 null cells, ATP luminescence, 24 h, 32C; Potency, µM (top dose mostly 46.1 µM), without a hit: at the top dose activity change, negative = cytotoxicity, most hits filed as cytotoxic; actives 0.62% (n = 55,000); AID 903;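 note: potency is the fitted concentration of half-maximal effect; 0% = DMSO only and -100% = full killing by 100 µM tamoxifen; nearly all actives have a fitted effect of over 55% in size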
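H1299-neo, 600 cells/well; overnight 37C; cpd up to 46 uM, 24 h at 32C; ATPlite luminescence after 20 min RT; normalized to DMSO (0%) and tamoxifen 100 uM (100% kill); Hill-fit AC50.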
S16 viability = toxic to S16 Pmp22-F2sN Schwann cells; S16 Pmp22-F2sN Schwann cells viability, CellTiter-Glo, 24 h; Potency, µM (doses to about 57.5 µM), inactives show at the highest dose activity change, negative = cytotoxicity, most hits filed as cytotoxic; actives 0.48% (n = 43,000); note: potency is the fitted concentration of half-maximal effect; % is set by controls: 0 for no effect and ±100 for the full control effect; nearly all actives have a fitted effect of over 65% in size
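Rat S16 Schwann reporter line, 24 h treatment with library compounds delivered at 23 nL per well. Cell viability by CellTiter-Glo luminescence.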
SKOV3 invasion = blocks SKOV3ip1 adhesion and invasion in omental model. SKOV3ip1-GFP adhesion/invasion on 3D omental model, fluorescence. Potency, µM (series often up to 45.8 µM), without a hit: top-dose activity change, negative = inhibition, usual class: inhibitors. actives 0.1% (n = 46,000). AID 1963576;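 note: potency is the fitted concentration of half-maximal effect; plate controls were DMSO wells for no effect and tomatine positive control wells for full effect; nearly all actives have a fitted effect of over 65% in size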
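A 3D layer of primary human omental fibroblasts, mesothelial cells, fibronectin and collagen I, grown 48 hr, received SKOV3ip1-GFP cells in serum-free medium plus compounds at 0.36-46 umol/L. After 2 hr RT and 16 hr 37 C, fixed adherent GFP cells were counted; normalized to DMSO and tomatine.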
mTORC1 inh = reduces mTORC1 signaling in Tsc2 and p53 null MEF cells | Potency, µM (doses to about 38.3 µM), without a hit: at the highest dose activity change, negative = inhibition, hits mostly inhibitors | AID 493208 | actives 0.78% (n = 44,000) | Tsc2-/- p53-/- MEF, phospho-rpS6 immunofluorescence/PI, 24 h;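 note: potency is the fitted concentration of half-maximal effect; plate controls were DMSO for no effect and rapamycin for full effect; nearly all actives have a fitted effect of over 50% in size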
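Immunofluorescence of rpS6 phosphorylation in Tsc2-/-, p53-/- MEFs after 24 h compound exposure, normalized to propidium iodide signal. Activity is expressed as % positive cells, thresholded with 7.5 nM rapamycin.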
NLuc saturating = NanoLuc enzyme inhibition artifact for PMP22 screen; Secreted NLuc enzyme (filtered S16 cell medium), Nano-Glo luminescence; shares compounds with PMP22 txn prim; actives 4% (n = 690); Potency, µM (doses to about 57.5 µM), without a hit: at the top dose activity change, negative = inhibition, actives largely listed as inhibitors; note: potency is the fitted concentration of half-maximal effect; % is set by controls: 0 for no effect and ±100 for the full control effect
NLuc Km counter = NanoLuc inhibition at Km substrate, PMP22 artifact check; shares compounds with PMP22 txn prim; secreted NLuc enzyme, coelenterazine luminescence, Km conditions; Potency, µM (doses to about 57.5 µM), inactives show top-dose activity change, negative = inhibition, most hits filed as inhibitors; actives 5% (n = 690); AID 1508639; note: potency is the fitted concentration of half-maximal effect; % is set by controls: 0 for no effect and ±100 for the full control effect
FLuc ctr PMP22 = inhibits firefly luciferase, PMP22 counter-screen; shares compounds with PMP22 txn prim; purified P. pyralis FLuc, luminescence, 10 min; Potency, µM (series often up to 57.5 µM), for inactives: at the top dose activity, negative = inhibition, hits mostly inhibitors; 690 tested, under 10 active; note: % of control where 0% means no effect
Target sequence (P08659 whole entry, looked up): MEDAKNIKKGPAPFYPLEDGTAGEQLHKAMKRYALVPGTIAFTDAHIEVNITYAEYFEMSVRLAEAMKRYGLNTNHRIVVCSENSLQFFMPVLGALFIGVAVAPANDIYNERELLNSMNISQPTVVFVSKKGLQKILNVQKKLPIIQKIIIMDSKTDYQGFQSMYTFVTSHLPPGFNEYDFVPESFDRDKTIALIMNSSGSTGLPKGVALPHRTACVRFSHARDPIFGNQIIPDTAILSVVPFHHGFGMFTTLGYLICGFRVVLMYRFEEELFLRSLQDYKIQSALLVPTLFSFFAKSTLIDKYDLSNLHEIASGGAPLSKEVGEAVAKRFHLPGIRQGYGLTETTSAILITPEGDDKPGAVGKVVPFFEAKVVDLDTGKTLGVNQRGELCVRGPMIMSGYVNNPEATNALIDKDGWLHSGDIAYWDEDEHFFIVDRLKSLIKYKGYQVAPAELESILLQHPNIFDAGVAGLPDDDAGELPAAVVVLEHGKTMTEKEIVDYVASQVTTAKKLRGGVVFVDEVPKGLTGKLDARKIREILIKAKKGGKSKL
S16 F2sN tox cnf = confirmation of cytotoxicity in S16 Pmp22-F2sN Schwann cells (luciferase reporters placed in the Pmp22 gene). shares compounds with PMP22 txn prim. S16 Schwann cells viability, CellTiter-Glo ATP luminescence, 24 h. Potency, µM (doses to about 57.5 µM), without a hit: top-dose activity change, negative = viability loss, usual class: cytotoxic. actives 7% (n = 690); note: potency is the fitted concentration of half-maximal effect; % is set by controls: 0 for no effect and ±100 for the full control effect
PMP22 txn conf = PMP22 transcription modulation, confirmatory; actives 22% (n = 690); S16 Schwann cells Pmp22-F2sN, dual luciferase, 24 h; shares compounds with PMP22 txn prim; AID 1508646; Potency, µM (highest dose often 57.5 µM), without a hit: at the highest dose activity change, negative = inhibition, actives largely listed as inhibitors; active = clear falling dose curves in both reporters; inconclusive = both reporters move, but less clearly or upward; inactive = either reporter flat; the % is the FLuc reporter signal; note: potency is the fitted concentration of half-maximal effect
Numbers without * were called inactive. Unless noted, calls come from the whole dose curve; as a rule, active = well fitted curve in the direction sought with a large enough effect; inconclusive = small, poorly fitted or top-dose-only effect, or another doubt; inactive = no such curve, though single readings can be large; an effect the other way counts as inactive or inconclusive.

Screening Cc1ccc(C)c(Nc2cc(C(=O)NCCCN(C)C3CCCCC3)c3ccccc3n2)c1 returned PMP22 txn prim inconclusive, p53null 39C kill inconclusive, p53null 32C kill 7%, S16 viability inconclusive, SKOV3 invasion inconclusive and mTORC1 inh inconclusive.
For COc1cc(Nc2ncc(F)c(Nc3ccc4c(n3)N(COP(=O)(O)O)C(=O)C(C)(C)O4)n2)cc(OC)c1OC the results were SKOV3 invasion 2%.
Cc1nnc(C(C)C)n1C1C[C@H]2CC[C@@H](C1)N2CC[C@H](NC(=O)C1CCC(F)(F)CC1)c1ccccc1 (stereo partly specified) was read as SKOV3 invasion 7%.
Screening CN(C)CC[C@H](CSc1ccccc1)Nc1ccc(S(=O)(=O)NC(=O)c2ccc(N3CCN(Cc4ccccc4-c4ccc(Cl)cc4)CC3)cc2)cc1[N+](=O)[O-] returned SKOV3 invasion 15%.
`CCc1ccc(N2C(=O)CSC23C(=O)N(Cc2cccc(OC)c2)c2ccccc23)cc1` (stereo unspecified) gave PMP22 txn prim 13µM*, p53null 39C kill 5%, p53null 32C kill 0%, S16 viability inconclusive, SKOV3 invasion -23%, mTORC1 inh -6%, NLuc saturating -7%, NLuc Km counter 6%, FLuc ctr PMP22 -6%, S16 F2sN tox cnf -13% and PMP22 txn conf -47%.
For Cc1ccc(C)n1-c1nnc(N2CCCC(C(=O)NCc3ccccc3)C2)s1 (stereo unspecified) the results were PMP22 txn prim inconclusive, p53null 39C kill 0%, p53null 32C kill -5%, S16 viability -7%, SKOV3 invasion -4% and mTORC1 inh -12%.
`CCCNC(=O)c1cnn2c(C)c(Cc3c(C)cc(C)cc3C)c(C)nc12` gave PMP22 txn prim 16µM*, p53null 39C kill 7%, p53null 32C kill 21%, S16 viability inconclusive, SKOV3 invasion -2%, mTORC1 inh 2%, NLuc saturating inconclusive, NLuc Km counter 22µM*, FLuc ctr PMP22 -2%, S16 F2sN tox cnf -15% and PMP22 txn conf inconclusive.
Screening N=c1n(CCN2CCCCC2)c2ccccc2n1CC(O)COc1ccc(Cl)cc1Cl (stereo unspecified) returned PMP22 txn prim 12µM*, p53null 39C kill 13µM*, p53null 32C kill 18µM*, S16 viability inconclusive, SKOV3 invasion inconclusive, mTORC1 inh 3.7µM*, NLuc saturating -17%, NLuc Km counter 0%, FLuc ctr PMP22 -21%, S16 F2sN tox cnf 31µM* and PMP22 txn conf inconclusive.
COc1ccc(OC)c(Nc2c3c(nc4ccccc24)CCC3)c1 was read as PMP22 txn prim 8.4µM*, p53null 39C kill inconclusive, p53null 32C kill -22%, S16 viability inconclusive, SKOV3 invasion inconclusive, mTORC1 inh 5.2µM*, NLuc saturating -13%, NLuc Km counter -5%, FLuc ctr PMP22 0%, S16 F2sN tox cnf -4% and PMP22 txn conf 1.5µM*.
Screening Nc1nc(-c2nn(Cc3ccccc3F)c3ncccc23)nc(N)c1N1CCOCC1 returned SKOV3 invasion -8%.
For COc1c(Cl)cc2c([nH]c3cnccc32)c1NC(=O)c1cccnc1C the results were SKOV3 invasion -1%.
For N#Cc1c(C(F)(F)F)cc(-c2cccs2)nc1SCC(=O)Nc1cccc(Cl)c1 the results were PMP22 txn prim -13%, p53null 39C kill -15%, p53null 32C kill -7%, S16 viability 1%, SKOV3 invasion -14% and mTORC1 inh -15%.
Screening Cn1nnnc1SCCCNCc1ccccc1OCc1ccccc1Cl returned PMP22 txn prim 13µM*, p53null 39C kill -10%, p53null 32C kill -5%, S16 viability inconclusive, SKOV3 invasion -36%, mTORC1 inh inconclusive, NLuc saturating -1%, NLuc Km counter inconclusive, FLuc ctr PMP22 1%, S16 F2sN tox cnf -27% and PMP22 txn conf inconclusive.
Screening CCOC(=O)c1ccc(NC(=O)Nc2ccc3c(c2)OCCO3)cc1 returned p53null 39C kill -4% and p53null 32C kill -5%.
